# Experimental data: the supplement of paper PMC6555819
# System: VDR:RXRa (NR concentration 270 nM, RXRa partner concentration 90 nM)
# Test: PBM binding z-score (relative to random genomic background probes); higher = stronger binding; sequences stand for … in GC…GCGATTGACAGCGTAGAATGAAGG
# Protocol: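 Protein-binding microarray (Agilent 4x180K custom design, double-stranded 60-nt probes: 5' GC cap, 34-nt variable region, 24-nt constant primer region; full probe sequence given). Purified or IVT nuclear receptor:RXRα heterodimers (3:1 NR:RXRα, mostly 270:90 nM) or homodimers were incubated for 1 h in PBS with 2% milk and no ligand, then detected with Alexa488 antibodies. Fluorescence from o1-orientation probes (~5 replicates averaged) was converted to z-scores against 500 random hg19 background probes. Variable regions are seed direct-repeat (DR0–DR5) sites, all their single-nucleotide variants and half-site ablations.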
row,Sequence,PBM binding z-score
1,AGAACGAGGGCACGCTGAGTTGATAACAGAGTAG,2.06
2,GCGACTGGGGCATCAGCAGGTTACCCTAACTTAA,-0.249
3,TCTTGTAGATCAGCAGGTTAAGCAAGCTGGCCAA,0.275
4,TCATATAGGTAAACACGTGAAAGTCCGTAAGTTA,0.885
5,ACTAGTTGGTTAGCTGAGGTCACACACAATTCGG,4.03
6,CGACCAAGGTCAGAGAGGTCAGTGAATGCCGAGT,7.47
7,TCTATTATTTGAAGGGCAACCGACGAGTCCGTTT,1.55
8,TCTGCGAGGTCAGTTGGTCAGCTAACGAGCTGCC,3.43
9,TCAATGAGGTTATAAGATCAGGGAACGTTGCAAA,1.22
10,TCTCGGAGGACACGCAGGTCAGAGCTTTCCAGAG,1.58
11,TGAATGAGGTTATAAGACCAGGGAACGTTGCAAA,0.916
12,ACTAGCAGGCCACGGGTCACTCAAGATTAGTCCG,1.2
13,CGACCTAGGTCATTGACAGGACAGTGAATAGTAA,2.97
14,GCAGACAGGTGAAACGCAGTTAACTCAGGGTGGC,-0.561
15,TCGAGTAGGTAACCAATGGGGCATTCAGCTTTCT,-0.172
16,CGTCCAAGGTCAAAGGTCAGTGAAGAGATGACGG,6.76
17,CCTCGGAGGACAGGAGGTCAGAGCTGTCCGCTTT,1.47
18,CCGAGTAGGTTATCGGGCATTCAGGCAACGGTGA,-0.386
19,TCATACAGGTAAAGGTGAAAGTCGAACGATATGA,1.13
20,GCTTGTAGATCACGGTTAAGAAAGACTAAGCTAA,-0.34

row,Sequence,PBM binding z-score
1,ATACCAAGGTGATCGTCAGGTCGTTGATACTAAC,1.36
2,ATTATTAGTTGACTTAGGGCAACCGATACGACGC,0.926
3,GCATATAGCTAATACAAGGTGAAAGTCCGATTGT,0.231
4,GCAGACAGGTGAAACGCAGGTAACTCCGGGTGGC,-0.595
5,GCTATTAGTTGAAAGGGCAACCTAATGATTCTCG,0.478
6,GCTGCTAGGTCACGTTGGTCAGCTAACGGGTACG,2.29
7,AATACAGGGTCATCGTGGGCCAGAGTACGCACAG,5.18
8,TCTTGTAGATCAAAGGTTAAGCAAGCCGAAGCCT,1.65
9,AGAATGAGGTTAAGATCAGGGAAACAGAATACAT,1.19
10,GTACAAAGGTGAATAGGTCGTTGATGAGTAGGCG,2.18
11,GCGACTGGGGCATCACCAGGTTACCATAACTTAA,-0.162
12,TAGCCTAGGTCATGGGCCATTATACCACGCGAAC,2.27
13,ATAGACAGGTGATGAAGGTAACTCAGGCTATCAT,0.166
14,CGTCCAAGGTCAGCAGATCAGTGAAAGCGACGTG,2.37
15,TCGAGTAGGTTAGGGGCAATCAGAATGGCGTCGA,0.363
16,ATCTCTAGGTAGCCAAGTTCAGTGAATGCCGAAC,2.24
17,TCTATAAGTTGATTAGGGCAACCGAAACAGCGGA,0.463
18,CCAGTCAGGTGAGAAGGTAACTCAGCCTCGATTA,-0.296
19,TAGCCTAGGTCATGGGGCCAGTATAGTACGCATC,2.69
20,CCTAGCAGGCCAGGGTGACTCAAGCATTTCGCTT,-0.639
